For experiment [1], the target named is T1, Aspartate--tRNA(Asp/Asn) ligase (Mycobacterium tuberculosis (strain ATCC 25618 / H37Rv)) (UniProt P9WFW3). Also: in the data most compounds retested in dose-response had high values.
T1 sequence (whole entry): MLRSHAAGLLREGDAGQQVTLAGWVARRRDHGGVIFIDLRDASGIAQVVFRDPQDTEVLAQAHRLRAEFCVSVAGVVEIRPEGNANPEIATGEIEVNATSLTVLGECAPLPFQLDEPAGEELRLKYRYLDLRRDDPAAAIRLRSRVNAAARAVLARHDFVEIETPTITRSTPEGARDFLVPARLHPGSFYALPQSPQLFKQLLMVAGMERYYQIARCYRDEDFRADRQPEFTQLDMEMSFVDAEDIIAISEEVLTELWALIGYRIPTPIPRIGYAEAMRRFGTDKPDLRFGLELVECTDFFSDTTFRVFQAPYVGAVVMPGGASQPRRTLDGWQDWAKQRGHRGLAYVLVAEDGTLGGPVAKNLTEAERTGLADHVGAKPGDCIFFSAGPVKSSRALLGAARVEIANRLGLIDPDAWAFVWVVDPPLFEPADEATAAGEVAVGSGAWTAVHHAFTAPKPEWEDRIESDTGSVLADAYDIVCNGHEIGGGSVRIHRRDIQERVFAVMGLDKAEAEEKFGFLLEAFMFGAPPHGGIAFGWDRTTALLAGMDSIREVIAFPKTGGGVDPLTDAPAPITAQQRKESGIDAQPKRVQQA
The experiment is described as follows: Assay for Asp RNA synthetase-1 from Mycobacterium tuberculosis. It is filed as functional. The conditions noted are these: 30 µM. Details: scale not given: direction of the effect not stated beside the values.

The target in experiment [2] is Shiga toxin 2 (Escherichia coli O157:H7) (UniProt P09385+P09386). The experiment is described as follows: E. coli 0.157:H7 Shiga Toxin SOP - stx2 screening assay. It is filed as functional. Details: scale not given: direction of the effect not stated beside the values. Particulars: 30 µM.

Consider `COc1cccc(COCC(=O)N2CCCC(N3CCCC3)CC2)c1` (centres undefined), for which the Percent Effect in experiment [1] is -5.12%; in experiment [2], 12.6%.

As for `O=C(Cc1ccccn1)N1CCC2(CC1)CC(Oc1ccccn1)CO2` (centres undefined), the results for the Percent Effect in experiment [1] and in experiment [2] were -3.87% and -3.37%, respectively.

As for `CCC(=O)Nc1nnc(CCOc2cccc(OC)c2)s1`, the Percent Effect was -4.27% in experiment [1] and 5.93% in experiment [2].

Take `Cc1cccc(OCCC(=O)N2CCN(S(=O)(=O)N(C)C)CC2)c1C`: the values for the Percent Effect in experiment [1] and in experiment [2] were -1.74% and -7.47%, respectively.

On to `CN(C)C(=O)N1C[C@H]2CCC[C@@]2(COc2ccccn2)C1`, for which the Percent Effect in experiment [1] turned out to be 3.31%; in experiment [2], 10.3%.

As to `CC(C)CNC(=O)NC(=O)CNc1ccccc1SCC(C)C#N` (centres undefined), the Percent Effect in experiment [1] was -5.03%; in experiment [2] it was 4.99%.

For `CC(C)(C)c1n[nH]c(C2CN(C(=O)c3ccsc3)CCO2)n1` (centres undefined), the Percent Effect in experiment [1] was -2.97%; in experiment [2], 7.5%.

As to `CC(=O)NCCNC(=O)c1sc(-c2ccc(C)cc2C)nc1C`, the Percent Effect is 3% in experiment [1] and 2.48% in experiment [2].

For `CCCc1nc(NCCCO)c2c(n1)c(C)nn2CC`, the results for the Percent Effect in experiment [1] and in experiment [2] were -5.08% and -4.19%, respectively.

As for `COCCN1CCC(NCc2cccc(F)c2)C1` (centres undefined), the Percent Effect in experiment [1] is -3.37%; in experiment [2] it was -17.4%.

For the molecule `CCc1noc(C(C)N2CCC(N3CCCC3)CC2)n1` (centres undefined), the figures for the Percent Effect in experiment [1] and in experiment [2] were -8.83% and -5.16%, respectively.

Turning to `Fc1cnc(N2C[C@H]3CCC[C@@]3(COc3ccccn3)C2)nc1`, the figures for the Percent Effect in experiment [1] and in experiment [2] were 0.435% and 2.51%, respectively.

As to `Cc1cc(C(=O)NCc2ccccn2)no1`, the Percent Effect in experiment [1] was -4.62%; in experiment [2], -0.424%.

With `CCCNC(=O)c1ccc2c(c1)C(=O)N(CC(C)C)C2=O`, the Percent Effect was 1.59% in experiment [1] and 3.24% in experiment [2].

`Cc1cc(C)nc(CCNC(=O)C(c2ccc(F)cc2)N(C)C)n1` (centres undefined): the Percent Effect in experiment [1] was -1.5%; in experiment [2], -52.8%.

On to `COc1cc(N2C[C@@H]3COC[C@]3(COc3cccnc3)C2)ncn1`, for which the Percent Effect was -3.68% in experiment [1] and -5.75% in experiment [2].

Turning to `O=S(=O)(CCNC1CCc2ncnn2C1)c1ccccc1` (centres undefined), the Percent Effect in experiment [1] was 1.06%; in experiment [2] it was -24.1%.

On to `CCn1cc2c(n1)CN(Cc1ccncc1)CC2COCC1CC1` (centres undefined), for which the Percent Effect in experiment [1] is 1.43%; in experiment [2], -18.6%.

In the case of `NC(=O)NC(=O)CCN1CCCN(c2nccs2)CC1`, the Percent Effect is 1.54% in experiment [1] and -33.2% in experiment [2].

For `CCc1nc(CN2CCCN(C(=O)C(C)COC)CC2)cs1` (centres undefined), the Percent Effect in experiment [1] is -0.303%; in experiment [2] it was -63.3%.

`CNCC(=O)N1CCC(c2ccnc(Nc3ccc(C)cn3)n2)C1` (centres undefined): the Percent Effect in experiment [1] was 2.93%; in experiment [2], -58.2%.

Take `O=C(O)CCc1cccc(C2CCCN2Cc2ccc(F)c(F)c2)n1` (centres undefined): the Percent Effect in experiment [1] was -0.372%; in experiment [2] it was 2.71%.

Consider `Cc1nnn2c1COCC(CNC(=O)c1ccc3[nH]ccc3c1)C2` (centres undefined), for which the figures for the Percent Effect in experiment [1] and in experiment [2] were 0.238% and -35.3%, respectively.

For `Cc1cnc(CN2CCC(N(C)Cc3nnc(C4CC4)n3C)C2)cn1` (centres undefined), the Percent Effect in experiment [1] is 5.06%; in experiment [2], 5.3%.

As to `Cc1cc(C[C@@H]2COC[C@@H]2NC(=O)CN2CCCC2)on1`, the Percent Effect is 4.6% in experiment [1] and -10.1% in experiment [2].

As to `CCn1ccnc1CN1CCN(CCC(=O)NC(C)(C)C)CC1C` (centres undefined), the results for the Percent Effect in experiment [1] and in experiment [2] were -4.35% and 15.4%, respectively.

For `Cc1nn(C)c(N(C)C)c1CNCc1ccc(OCC(N)=O)cc1`, the values for the Percent Effect in experiment [1] and in experiment [2] were -6.72% and -11.7%, respectively.

Consider `COc1ccc(C[C@H]2CN(C(=O)CN(C)C)CC[C@H]2OC)cc1`, for which the figures for the Percent Effect in experiment [1] and in experiment [2] were 0.341% and -5.78%, respectively.

In the case of `O=C([C@@H]1CC[C@@H]2[C@@H](CCN2Cc2ccoc2)O1)N1CCCC1`, the Percent Effect in experiment [1] was 0.466%; in experiment [2] it was 1.2%.

Regarding `CC(Nc1cccc(CN2CCOC2=O)c1)C(=O)Nc1ccccc1F` (centres undefined), the results for the Percent Effect in experiment [1] and in experiment [2] were 1.17% and -24.4%, respectively.

For `Cc1noc(C)c1CNC(=O)N1CCC(CO)CC1`, the Percent Effect in experiment [1] was 2.21%; in experiment [2], -4.58%.

Turning to `CCC(=O)N1CCN(Cc2cc(-c3ccncc3)nn2C)CC1`, the figures for the Percent Effect in experiment [1] and in experiment [2] were -0.849% and -10.7%, respectively.

Take `O=C(c1cnccn1)N1CCCC2(COCCN(CC3CC3)C2)C1` (centres undefined): the Percent Effect in experiment [1] amounted to 3.16%; in experiment [2], 9.41%.

Regarding `O=C(c1ccc(Br)o1)N1CCCCC1Cn1cccn1` (centres undefined), the Percent Effect was 4.78% in experiment [1] and -8.55% in experiment [2].

Take `CCN(CC)C(=O)CCNc1cncc(-n2nc(C)cc2C)n1`: the Percent Effect in experiment [1] was 1.51%; in experiment [2], -34.2%.

Take `CC(C)c1nc(C2CCCN2Cc2ccno2)no1` (centres undefined): the Percent Effect in experiment [1] came out at 1.46%; in experiment [2] it was 1.7%.

In the case of `CN(Cc1ccc(F)cc1)C(=O)NCC1(N2CCOCC2)CCSC1` (centres undefined), the Percent Effect in experiment [1] was -1.08%; in experiment [2], -43.8%.

For the origin of these results see ChEMBL document CHEMBL3988442, “University of Dundee, Small-Polar-MMV Screening Library” (2021).
